# The supplement of paper PMC11417369
# ± gives the standard deviation of the averaged measurements. In all, about 25,000 sequences were measured (“ln(normalized median fluorescence intensity)”: median about 10, highest 2% from about 12 on). The sample holds the highest values, similar sequences and a random draw of the others, so the mix is not that of the screen.
# Tested on: PfAP2-G AP2 domain (GST-tagged)
# Experiment: gcPBM binding intensity (ln(normalized median fluorescence intensity)); higher = stronger DNA binding
# Summary of the method: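 Alexa488 anti-GST antibody, scanned at 488 nm, detected GST-tagged P. falciparum DNA-binding domains that had been expressed in E. coli and incubated for 1 h on an Agilent 4 × 180k array. The array carried primer-extended double-stranded 36-bp intergenic genomic probes and negative controls. Binding intensity is the highest Masliner-normalised natural-log median intensity across replicate spots of either orientation of each probe.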
row,Sequence,gcPBM binding intensity (ln)
1,ACTTTTTTAATGTTACGTACACATAAATAATAATTA [XGTACX_site8092],11.6 ± 0.9
2,ATATGTATTAAGTGTACACATATAATGTATTTTGTT [CACACA_site4177],11.6 ± 0.92
3,TACCTACACTTTTGGAGTACAATTAAAAAAAAAAAA [XGTACX_site1403],11.5 ± 1.1
4,TTCTTTTTTATTTATACATGCAATAAAAAATTGATT [TGCATGCA_site730],9.925 ± 0.064
5,AATAAAAATAATGAATGTACATATATATATACAATA [XGTACX_site3342],10.9 ± 0.4
6,AAACGATTAATGTGTACACACATAGTTATAAACCTA [CACACA_site2110],11.6 ± 0.91
7,TCTTAAAATCGGAAATGAAATAAAGTTTACAATATG [TGCATGCA_negctrl_site553],9.87 ± 0.071
8,TATACATAAAACAGTTCACACATTGTATGAATATAT [CACACA_site4751],9.855 ± 0.035
9,CATCTTATATAATCATGTACATATAGAGACTTCTTT [XGTACX_site7685],11.1 ± 0.63
10,ATAATTATAAAATAAACACACATATATATTTATATG [CACACA_site440],9.98 ± 0.16
11,AAGGAAATATAATATACACACATAAGTGTACTTCTA [CACACA_site6079],11.7 ± 1.1
12,ATGTATGAAAAAATGTGTACATAATTTTTTTTTTTT [XGTACX_site5444],11.7 ± 1
13,CTTAGGTGTTCATAGAGTACAAATAAAAAAATAAGA [XGTACX_site2294],11.3 ± 0.95
14,ATATATATATATATATGTACACATAAAAAGAAAGAA [XGTACX_site1603],11.7 ± 1.1
15,TATCCTAACTTTAGATGTACACAAATAAAAAAAAAA [XGTACX_site4491],11.7 ± 0.91
16,AAAGAAAATAGGTGTACACATAATAAATACAGCTAT [CACACA_site5917],11.7 ± 1.1
17,TTATAATTGTAAGGTAGTACATATAAATCAAATAAT [XGTACX_site7190],11.5 ± 0.94
18,AAACTAACTCTAACATGTACATATATATATATATAT [XGTACX_site6949],11.1 ± 0.66
19,AATTTTTCATCAAGTTGTACAATTATTTGTTTGTTT [XGTACX_site3113],11.3 ± 0.73
20,TACGTTTTAAAACACACACACAAAAAAAAAAAAAAA [CACACA_site3876],9.97 ± 0.64

row,Sequence,gcPBM binding intensity (ln)
1,AAATTTATATATAGTTGTACAAAAATATGTTTCGTA [XGTACX_site4801],11.2 ± 0.57
2,AAAAAAAAAAAAAAAAGTACATATATTATATATATA [XGTACX_site2983],11.3 ± 0.93
3,TATATTATATTTTTATGTACTTATTTATTTTGTTTC [XGTACX_site6145],11.3 ± 0.67
4,TACTATGCCCCATATAAACACACAAATAAAAAGAAT [CACACA_site8857],10.2 ± 0.21
5,TTTCAAAGGAAATGGTGTACACAATTTTTCCTTTTT [XGTACX_site2340],11.7 ± 0.88
6,TGATTATCCTATATATATTTCATAATGGAAAAAAAT [TGCATGCA_negctrl_site444],9.89 ± 0.35
7,TATATAATGGTAAAAACACACAAATATGAAGATGTT [CACACA_site722],9.87 ± 0.16
8,AAAAAAAAAAAAAAAAGTACACATAATTGTATATGT [XGTACX_site6339],11.7 ± 0.75
9,TTTTTCATTTAGCTTTTACACACTATATATTATTGA [CACACA_site7888],9.905 ± 0.064
10,TTATATTTATATTTATGTACATATTTTGTGTGAAAA [XGTACX_site2367],11.4 ± 0.97
11,ATATATATATATATATGTACATATATTTTTATTTAT [XGTACX_site3508],11.2 ± 0.76
12,AATGTACACGCACCCACACACAAACAAATATAAATA [CACACA_site7319],11.4 ± 1
13,ATGAATATATATATTTGTACATATGTATATATATAT [XGTACX_site7527],10.9 ± 0.54
14,TAAAATTTTTGTTTTTGTACGAAACATCAATTTTAC [XGTACX_site4963],10.7 ± 0.34
15,TTTGTTCATATGAAATGTACAAAAAAAAAAAAAAAA [XGTACX_site8849],10.8 ± 0.77
16,TTTTTTTTTTTCTTTTGTACGTATAAAATTATATAA [XGTACX_site2453],11.5 ± 0.66
17,TATATGCATAATAACTGTACACAAATTGGGGTTGAT [XGTACX_site459],11.6 ± 0.63
18,AACAAATACGGACACACACACACACTAGAAAAAAAA [CACACA_site4442],11.4 ± 0.86
19,GTTCATAAAAATTTTTGTACCCATAAAATATTCCTC [XGTACX_site8611],11.2 ± 0.65
20,TAAAATAATAAACAGAAGAAATCATTCATATAAAAA [XGTACX_negctrl_site502],9.635 ± 0.035

row,Sequence,gcPBM binding intensity (ln)
1,ATTTGCTTTTATTTTACACACTTGCTCCTGTTGTAC [CACACA_site1088],10.9 ± 0.42
2,TATAATAATACGTATTGTACTATTAGGTTAATTCGT [XGTACX_site264],11.1 ± 0.66
3,TTAGTAGTATTATGTAGTACATAATTATCATATCAT [XGTACX_site817],11.6 ± 1.1
4,TATAAAAATATATTTACACACTATAAATATCGAAAG [CACACA_site6896],9.96 ± 0.18
5,TTTGAAATAAAAAGGTGTACACTCGATTAATAAATA [XGTACX_site6943],11.8 ± 0.98
6,ATAAAACAAATGAGTACACACACATAAAAATTGAAA [CACACA_site7949],11.6 ± 1.2
7,AAAATATTTAATAGAAGTACACATGTATATATACAT [XGTACX_site8942],11.6 ± 1.2
8,GTTATAAAATATGGCACACAAAATGTAAGTAAATGA [CACACA_site1458],10.5 ± 0.2
9,TATTGTTCTTATTTAGTGCATATATAATATAATATA [GTGCAC_site9827],10.3 ± 0.33
10,ATTATATATATCAGGTGTACGTAAAAAAAATGGACG [XGTACX_site1028],11.9 ± 0.81
11,AAAAAAAAAAAAAAAAGTACAAATAAAAAAAAAATA [XGTACX_site4814],11.4 ± 0.85
12,AATTTCAATTTCTGTTGTACACTTTTTAATAGTAAA [XGTACX_site4085],11.4 ± 0.88
13,ATTTTTTTACAAAAATGTACACATGAAATATGTAAT [XGTACX_site1372],11.3 ± 0.69
14,ATATATATGTATGTATGTACACACAAAAAATGGAAT [XGTACX_site7879],11.5 ± 0.79
15,ATATATACCTAAGACACACACATATAGATTTATATA [CACACA_site6498],9.97 ± 0.028
16,ATTTTTTTTTTTTTTTTTTATATGCTCTCCATGAGA [CACACA_negctrl_site1225],9.7 ± 0.2
17,ATATATATATATATTTGTACGTATTATGTATTTTTT [XGTACX_site3530],11.5 ± 0.98
18,AAAAATTCATTTTTATGTACGTACAAATTCTTCGTT [XGTACX_site2471],11.8 ± 0.87
